# PubChem BioAssay AID1159580 (chemical genetic matrix, 2015)
# “And” between values parts separate entries of the source, which are not always exact repeats. Equal values may be shown once. Among all 5,500 compounds or so, about 2,000 (36%) were called active. Roughly 18% stayed inconclusive and do not appear here. This is one part of the list. Values without a mark were called inactive. Rule as the data show it: active = normalized growth mostly below about 0.91 (no sharp cut-off); inconclusive = no clear call, values can overlap the other calls; inactive = mostly above about 0.92.
# Test: chemical genetic growth profiling, strain panel (AID 1159580);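 also: tested at 20 µM; growth read once vehicle control cultures reached saturation at 30 °C; 1 = growth at the plate median or of vehicle wells; lower values mean less growth of the strain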
# Details: S. cerevisiae deletion strains, growth OD
structure (smiles),measurement,setting,value
COc1ccc(C2CC(=O)c3ccc(OC)cc3O2)cc1 (centres undefined),normalized growth,"locus YAL021C, strain ccr4, hits give low values",0.953
same,normalized growth,"locus YAL026C, strain drs2, hits give low values",0.939
same,normalized growth,"locus YAL030W, strain snc1, hits give low values",0.954
same,normalized growth,"locus YBL061C, strain skt5, hits give low values",0.948
same,normalized growth,"locus YBR009C, strain hhf1, hits give low values",0.854 (active)
same,normalized growth,"locus YBR021W, strain FUR4, hits give low values",0.805 (active)
same,normalized growth,"locus YBR023C, strain chs3, hits give low values",0.915
same,normalized growth,"locus YBR171W, strain sec66, hits give low values",0.936
same,normalized growth,"locus YBR229C, strain ROT2, hits give low values",0.963
same,normalized growth,"locus YBR231C, strain swc5, hits give low values",0.921
same,normalized growth,"locus YBR279W, strain paf1, hits give low values",0.95
same,normalized growth,"locus YCL011C, strain gbp2, hits give low values",0.928
same,normalized growth,"locus YCL016C, strain dcc1, hits give low values",0.939
same,normalized growth,"locus YCL029C, strain bik1, hits give low values",0.923
same,normalized growth,"locus YCL061C, strain MRC1, hits give low values",0.932
same,normalized growth,"locus YCL069W, strain vba3, hits give low values",0.961
same,normalized growth,"locus YCR088W, strain abp1, hits give low values",0.957
same,normalized growth,"locus YDL005C, strain med2, hits give low values",0.96
same,normalized growth,"locus YDL035C, strain GPR1, hits give low values",0.872
same,normalized growth,"locus YDL040C, strain nat1, hits give low values",0.956
same,normalized growth,"locus YDL074C, strain BRE1, hits give low values",0.689 (active)
same,normalized growth,"locus YDL101C, strain DUN1, hits give low values",0.9
same,normalized growth,"locus YDL185W, strain tfp1, hits give low values",0.938
same,normalized growth,"locus YDL192W, strain arf1, hits give low values",0.891 (active)
same,normalized growth,"locus YDR001C, strain nth1, hits give low values",0.951
same,normalized growth,"locus YDR069C, strain doa4, hits give low values",0.953
same,normalized growth,"locus YDR101C, strain arx1, hits give low values",0.93
same,normalized growth,"locus YDR137W, strain rgp1, hits give low values",0.966
same,normalized growth,"locus YDR159W, strain sac3, hits give low values",0.929
same,normalized growth,"locus YDR162C, strain NBP2, hits give low values",0.74 (active)
same,normalized growth,"locus YDR195W, strain ref2",1.19 [resistant] (active)
same,normalized growth,"locus YDR297W, strain sur2, hits give low values",0.948
same,normalized growth,"locus YDR318W, strain mcm21, hits give low values",0.906 (active)
same,normalized growth,"locus YDR334W, strain swr1, hits give low values",0.961
same,normalized growth,"locus YDR335W, strain msn5, hits give low values",0.953
same,normalized growth,"locus YDR388W, hits give low values",0.955
same,normalized growth,"locus YDR392W, strain spt3, hits give low values",0.538 (active)
same,normalized growth,"locus YDR502C, strain sam2, hits give low values",0.882 (active)
same,normalized growth,"locus YEL003W, strain gim4, hits give low values",0.94
same,normalized growth,"locus YEL037C, strain rad23, hits give low values",0.962
same,normalized growth,"locus YEL061C, strain CIN8 (second series), hits give low values",0.967
same,normalized growth,"locus YEL061C, strain CIN8, hits give low values",0.905 (active)
same,normalized growth,"locus YER015W, strain faa2, hits give low values",0.96
same,normalized growth,"locus YER016W, strain bim1, hits give low values",0.963
same,normalized growth,"locus YER110C, hits give low values",0.937
same,normalized growth,"locus YER111C, strain swi4, hits give low values",0.959
same,normalized growth,"locus YER155C, strain BEM2 (second series), hits give low values",0.683 (active)
same,normalized growth,"locus YER155C, strain BEM2, hits give low values",0.979
same,normalized growth,"locus YER167W, strain BCK2, hits give low values",0.89 (active)
same,normalized growth,"locus YFR010W, strain ubp6, hits give low values",0.954
same,normalized growth,"locus YGL078C, strain dbp3, hits give low values",0.958
same,normalized growth,"locus YGL086W, strain mad1, hits give low values",0.898 (active)
same,normalized growth,"locus YGL167C, strain pmr1, hits give low values",0.938
same,normalized growth,"locus YGL173C, strain kem1, hits give low values",0.931
same,normalized growth,"locus YGL227W, strain vid30, hits give low values",0.959
same,normalized growth,"locus YGL240W, strain doc1, hits give low values",0.786 (active)
same,normalized growth,"locus YGL248W, strain PDE1, hits give low values",0.843 (active)
same,normalized growth,"locus YGL253W, strain hxk2, hits give low values",0.891 (active)
same,normalized growth,"locus YGR135W, strain pre9, hits give low values",0.857 (active)
same,normalized growth,"locus YGR229C, strain SMI1, hits give low values",0.504 (active)
same,normalized growth,"locus YGR252W, strain gcn5, hits give low values",0.628 (active)
same,normalized growth,"locus YHR013C, strain ard1, hits give low values",0.866
same,normalized growth,"locus YHR027C, strain rpn1, hits give low values",0.965
same,normalized growth,"locus YHR030C, strain SLT2, hits give low values",0.744 (active) and 0.843 (active)
same,normalized growth,"locus YHR079C, strain IRE1 (second series), hits give low values",0.97
same,normalized growth,"locus YHR079C, strain IRE1, hits give low values",0.878
same,normalized growth,"locus YHR094C, strain hxt1, hits give low values",0.956
same,normalized growth,"locus YHR129C, strain ARP1, hits give low values",0.882 (active)
same,normalized growth,"locus YHR142W, strain chs7, hits give low values",0.842 (active)
same,normalized growth,"locus YHR200W, strain rpn10, hits give low values",0.929
same,normalized growth,"locus YIL066C, strain RNR3, hits give low values",0.793 (active)
same,normalized growth,"locus YIL073C, strain SPO22, hits give low values",0.772
same,normalized growth,"locus YIL125W, strain kgd1, hits give low values",0.94
same,normalized growth,"locus YIR030C, strain dcg1, hits give low values",0.92 (active)
same,normalized growth,"locus YJL092W, strain hpr5, hits give low values",0.957
same,normalized growth,"locus YJL095W, strain BCK1 (second series), hits give low values",0.927
same,normalized growth,"locus YJL095W, strain BCK1, hits give low values",0.523 (active) and 0.838 (active)
same,normalized growth,"locus YJL115W, strain asf1, hits give low values",0.954
same,normalized growth,"locus YJL129C, strain trk1, hits give low values",0.992
same,normalized growth,"locus YJL134W, strain LCB3, hits give low values",0.975
same,normalized growth,"locus YJL154C, strain vps35, hits give low values",0.977
same,normalized growth,"locus YJL164C, strain tpk1, hits give low values",0.898 (active)
same,normalized growth,"locus YJL166W, strain qcr8, hits give low values",0.859 (active)
same,normalized growth,"locus YJL168C, strain set2, hits give low values",0.95
same,normalized growth,"locus YJL187C, strain SWE1 (second series), hits give low values",0.868
same,normalized growth,"locus YJL187C, strain SWE1, hits give low values",0.948
same,normalized growth,"locus YJR043C, strain POL32, hits give low values",0.861
same,normalized growth,"locus YJR066W, strain TOR1, hits give low values",0.805 (active)
same,normalized growth,"locus YKL009W, strain mrt4, hits give low values",0.862 (active)
